Data from PubChem BioAssay AID1053126 (Broad Institute, 2014).
Measured potencies and affinities stand elsewhere. Activity calls are given as the source filed them.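 Rule for the calls: active = cell killing with a fitted half-effect concentration at or below twice the top valid dose; inconclusive = flat curve with 30 to 70 percent drop, or poor fit; inactive = the rest.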

Test: HEK293T cell cytotoxicity, dose response, cytotoxicity control, ATP luminescence, cherry-pick, set 6 (AID 1053126);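 note: 0% = neutral control wells and -100% = mitoxantrone 10 µM positive control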
Conditions: HEK293T viability, CellTiter-Glo ATP luminescence, 72 h; series mostly up to 26 µM; activity change, negative = cytotoxicity: at the top concentration

SMILES | activity change, negative = cytotoxicity
Cc1ccc(-n2nnnc2CNC(=O)C(=O)c2c[nH]c3ccccc23)cc1C | 2.11% (inactive)
Cc1ccc2nc3c(cc(S(=O)(=O)c4ccccc4)c(=N)n3Cc3ccco3)c(=O)n2c1 | -15.9% (inactive)
CCC(Sc1nc(N)c(NC(=O)c2ccc(OC)cc2)c(=O)[nH]1)C(=O)O (configuration not stated) | -12.8% (inactive)
CCOc1ccc2nc(NCCCNS(=O)(=O)c3ccc(C)cc3)c(C#N)cc2c1 | 31.9% (inactive)
Clc1ccccc1C1=CC(c2ccco2)n2ncnc2N1 (configuration not stated) | -3.56% (inactive)
O=c1oc2c(CN3CCN(CCO)CC3)c(O)ccc2cc1-c1ccccn1 | -3.28% (inactive)
Cc1ccc(NC(=O)Nc2ccnc(-c3cccnc3)n2)cc1 | -11.9% (inactive)
Cn1cccc1/C=N/NC(=O)c1sc2cc(Cl)ccc2c1Cl | -10.6% (inactive)
Cc1c(C=O)c2ccccn2c1C(=O)c1cccs1 | -6.91% (inactive)
N#Cc1ccc(OCC(=O)OCC(=O)N2CCc3ccccc32)cc1 | -5.79% (inactive)
CCOC(=O)c1oc2c(CN3CCN(CCO)CC3)c(O)c(CC)cc2c(=O)c1-c1nc2ccccc2s1 | -10.5% (inactive)
COc1cccc(N2CCN(C(=O)C3CCCN(S(=O)(=O)c4cnc[nH]4)C3)CC2)c1 (configuration not stated) | 34.1% (inactive)
COc1ccc(Br)c(Cn2c(C)c(C(=O)NCc3ccc4c(c3)OCCO4)sc2=O)c1 | -13.7% (inactive)
CCOC(=O)c1cc2c(=O)n3cccc(C)c3nc2n(CC(C)C)c1=NC(=O)c1ccco1 | -0.128% (inactive)
CCOCCCNc1nc2nc3ccc(C)cn3c(=O)c2cc1C(=O)NCC1CCCO1 (configuration not stated) | -3.04% (inactive)
CCOC(=O)c1cc2c(=O)n3ccccc3nc2n(Cc2ccc(Cl)cc2)c1=N | 7.6% (inactive)
C=CCn1c(=N)c(C#N)cc2c(=O)n3ccccc3nc21 | -9.32% (inactive)
